FLuc modulator – inhibits or activates purified firefly luciferase, miR-21 counter-screen; hit rate 6.9% among 360,000; purified FLuc, Km substrates, luminescence inhibition; Potency, µM (doses to about 57.5 µM), for inactives: at the top dose activity change, negative = inhibition, actives largely listed as inhibitors; AID 588342; P08659;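 also: plate controls were vehicle for no effect and reference inhibitor for full effect; nearly all actives have a fitted effect of over 55% in size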
Target sequence (P08659 whole entry, looked up): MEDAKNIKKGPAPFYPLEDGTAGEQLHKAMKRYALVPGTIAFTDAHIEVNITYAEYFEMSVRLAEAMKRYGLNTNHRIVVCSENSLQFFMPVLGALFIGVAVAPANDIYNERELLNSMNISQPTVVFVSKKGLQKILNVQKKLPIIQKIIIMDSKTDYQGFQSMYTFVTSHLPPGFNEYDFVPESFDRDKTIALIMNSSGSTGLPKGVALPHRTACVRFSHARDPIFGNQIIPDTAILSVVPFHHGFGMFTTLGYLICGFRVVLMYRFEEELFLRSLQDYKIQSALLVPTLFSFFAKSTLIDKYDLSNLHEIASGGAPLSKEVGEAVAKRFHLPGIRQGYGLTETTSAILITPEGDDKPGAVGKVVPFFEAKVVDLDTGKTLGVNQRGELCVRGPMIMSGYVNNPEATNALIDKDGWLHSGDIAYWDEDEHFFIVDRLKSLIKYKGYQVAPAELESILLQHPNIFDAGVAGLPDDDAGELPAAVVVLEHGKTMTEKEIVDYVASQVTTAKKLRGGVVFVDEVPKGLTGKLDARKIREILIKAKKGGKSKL
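Biochemical qHTS of compounds, final roughly 60 µM downward over six points, against 10 nM purified firefly luciferase using Km concentrations of substrates (10 uM D-luciferin, 10 uM ATP) in Tris acetate pH 7.5 buffer; luminescence output.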
NPC1 promoter act – activators of NPC1 promoter. Huh7 NPC1 promoter luciferase reporter, 24 h. Potency, µM (titrated, usually from 9.22 µM), for the others: at the top dose activation, usual class: activators. hit rate 2.4% among 320,000. AID 485313; also: % of control where 0% means no effect; nearly all actives have a fitted effect of over 60% in size
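Compounds in DMSO were transferred onto Huh7 NPC1-luciferase reporter cells pre-incubated 2 h; after 24 h at 37 °C, Amplite reagent was dispensed and luminescence recorded 10 min later.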
ELG1 genotoxic – inducers of genotoxicity in HEK293T ELG1-luciferase cells | HEK293T ELG1-luciferase reporter, luminescence, 16 h | AID 504466 | Potency, µM (highest dose often 46 µM), for the others: at the highest dose activity change, positive = activation, most hits filed as activators | hit rate 1.3% among 330,000; also: % of control where 0% means no effect; nearly all actives have a fitted effect of over 60% in size
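16 hr compound incubation (37 °C, 5% CO2) of HEK293T cells carrying luciferase-tagged ELG1; luciferase then measured by ONE-Glo luminescence after 30 min at RT.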
Rab9 prom act – activates the Rab9 promoter. Huh7 Rab9 promoter-luciferase reporter, luminescence, 24 h. Potency, µM (top dose mostly 9.22 µM), for inactives: at the highest dose activation, negative = inhibition, hits mostly activators. hit rate 2.8% among 320,000. AID 485297; also: % of control where 0% means no effect; nearly all actives have a fitted effect of over 60% in size
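Huh7 cells stably carrying a Rab9 promoter-luciferase reporter, 1500 cells per well in OP-MEM I with 10% FBS, treated with compound 24 hours at 37C. Luciferase activity read by luminescence after 10 minutes with Amplite reagent.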
SMN2 splice up – enhancers of SMN2 splice variant expression | AID 1458 | Potency, µM (series often up to 46.1 µM), inactives show at the highest dose activity change, positive = activation, hits mostly activators | HEK293 SMN2-luciferase splicing reporter, luminescence, 30-36 h | hit rate 2.8% among 210,000; also: % of control where 0% means no effect; nearly all actives have a fitted effect of over 55% in size
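HEK293 cells carry an SMN2 […]–luciferase reporter in which exon 7 inclusion puts luciferase in frame. Cells were plated 10-12 h before compound addition, then incubated 30-36 h at 37C. ONE-Glo luminescence was read; sodium butyrate at 4.5 mM final served as control.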
ELG1 repair inh – blocks ELG1-dependent DNA repair in HEK293T cells | HEK293T ELG1-luciferase reporter, luminescence, 16 h; DNA damage induced by 5-fluorouridine | Potency, µM (highest dose often 46.1 µM), inactives show top-dose activity change, negative = inhibition, most hits filed as inhibitors | hit rate 2.3% among 330,000 | AID 504467; also: % is scaled to controls: 0 for no effect and ±100 for the full control effect; nearly all actives have a fitted effect of over 55% in size
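Overnight (16 hr) co-exposure of 2,000 cells/well to 5-fluorouridine and compound at 37 °C preceded detection. Luciferase was quantified via ONE-Glo luminescence; loss of signal denotes inhibition.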
* hit, by the source's call; u = inconclusive; x = no result given; [ ] = remark or other dose. Sampled rows, rich in hits. Any-hit rate of the full collection: about 9.2%. Calls follow the shape of the dose curve; as a rule, active = well fitted curve in the direction sought with a large enough effect; inconclusive = small, poorly fitted or top-dose-only effect, or another doubt; inactive = no such curve, though single readings can be large; an effect the other way counts as inactive or inconclusive. Potency is read from the fitted curve at half-maximal effect.

SMILES	FLuc modulator	NPC1 promoter act	ELG1 genotoxic	Rab9 prom act	SMN2 splice up	ELG1 repair inh
NC(=O)COc1ccc2oc(-c3ccccc3)cc(=O)c2c1	12µM*	u	u	u	-18.1%	u
COc1ccc(/C=C/C(=O)NCCCN2CCCC2)cc1	4.3%	1.1%	-0.1%	-7.9%	x	1.5%
N#Cc1ccc2c(c1)C[C@]1(CCCCN3C(=O)c4ccccc4C3=O)Oc3c(c(=O)oc4ccc(F)cc34)C2O1	0.7%[11.5 µM]	2.5%[1.84 µM]	x	-4.7%[1.84 µM]	x	x
CCc1ccc(C2N3CC4(C)CN2CC(c2ccccc2)(C3)C4=O)cc1 (stereo not given)	7.2%	x	x	x	-10.6%	x
CCN(c1cccc(C)c1)S(=O)(=O)c1nnc(NC(=O)c2ccccc2Cl)s1	13.5µM*	x	x	x	x	x
COc1ccccc1NS(=O)(=O)c1cccc(NC(=O)c2cc3ccccc3oc2=O)c1	10.7µM*	2.51µM*	23.1µM*	3.16µM*	14.1µM*	u
Cc1ccccc1OCC(=O)Nc1ccc(N2CCN(C)CC2)c(Cl)c1	12µM*	u	u	28.7%	x	u
O=C(CCCC(=O)c1ccccc1)Nc1ccc(O)cc1	-5.4%	-0.6%	-0.6%	-8.3%	x	u
Cc1cc(C)cc(NC(=S)Nc2cccc3ccccc23)c1	21.3µM*	2.51µM*	u	2.51µM*	x	u
COc1ccc(-c2nc(-c3cccc(C)c3)no2)cc1OC	4.26µM*	0.794µM*	u	4.47µM*	12.6µM*	u
Cc1ccc(N(CC(=O)Nc2ccc(-c3nc4ccc(C)cc4s3)cc2)S(C)(=O)=O)cc1	7.57µM*	u	u	u	36.9%	u
Cc1ccn2cc(C(=O)Nc3nnc(C)s3)nc2c1	15.1µM*	u	u	3.16µM*	x	u
O=C(COC(=O)c1cccc(Br)c1)NCCNC(=O)COC(=O)c1cccc(Br)c1	-1.4%	9.4%	-9.2%	0.0%	x	6.51µM*
Cc1cc(C(=O)Nc2nc3c(s2)CCCC3)no1	4.78µM*	1.58µM*	0.794µM*	0.794µM*	u	u
NS(=O)(=O)c1ccc(CCNC(=O)C(=O)NCC2OCCN2S(=O)(=O)c2ccc(Cl)cc2)cc1 (stereo not given)	-1.1%	-3.8%	-2.5%	-21.9%	x	u
COc1cc(/C=C(\C#N)c2nc3ccccc3n2C)cc(OC)c1O	u	0.4%	-7.8%	-1.5%	-12.6%	u
O=C(O)c1ccc2cccc(O)c2n1	-10.6%	2.4%	-0.3%	-6.2%	x	-9.3%
COc1ccc2occ(C(=O)c3ccc(N)cc3)c2c1	6.01µM*	1.41µM*	u	0.631µM*	x	u
O=C(/C=C/c1ccccc1)N1CCCN(C(=O)/C=C/c2ccccc2)CC1	u	8.2%	3.2%	5.0%	-9.2%	-5.9%
Cc1cc(OCC(=O)Nc2ccncc2)ccc1[N+](=O)[O-]	-5.0%	-11.6%	-7.3%	-15.8%	8.4%	7.3µM*
Cc1cc2nc(CS)[nH]c2cc1C	4.78µM*	7.7%	4.2%	12.0%	x	20.8%
COc1cc(C2c3c(-c4ccccc4O)n[nH]c3C(=O)N2Cc2ccco2)ccc1OCC(C)C (stereo not given)	-16.1%	x	x	x	-26.2%	x
CCC(=O)N1CCc2cc(OC)c(OC)cc2C1COc1ccccc1OC (stereo not given)	-2.7%	-7.9%	11.4%	2.7%	20.1%	u
Cc1cccc(-c2cc3nc(-c4ccccc4)cc(=O)n3[nH]2)c1	7.57µM*	2µM*	u	2.82µM*	x	u
CC(=O)c1cccc(NC(=O)C(C)OC(=O)C2=NNC(=O)CC2)c1 (stereo not given)	x	x	4.3%	x	x	18.0%
SMILES	FLuc modulator	NPC1 promoter act	ELG1 genotoxic	Rab9 prom act	SMN2 splice up	ELG1 repair inh
CC(C)c1ccc(OCC(=O)Nc2cccc(C(=O)Nc3ccccc3C(=O)O)c2)cc1	21.3µM*	0.3%	1.7%	-3.8%	14.0%	-11.3%
Cc1ccc2nc(SC(C)C(=O)N3CCCC3)[nH]c2c1 (stereo not given)	u	15.0%	u	u	11.2µM*	u
O=C(CCl)Nc1cccc(Oc2ccccc2)c1	16.9µM*	-27.2%	-1.4%	-3.5%	-29.1%	-19.0%
COC(=O)c1ccc(NC(=O)N2CCN(c3nnc(C)c4c(C)n(-c5ccccc5)nc34)CC2)cc1	-7.6%	x	x	x	x	x
Cc1ccccc1Cn1c(-c2ccc(=O)[nH]c2)nc2ccccc21	4.9%	-1.8%	8.7%	1.8%[1.84 µM]	x	43.2%
Cc1ccc(OCC(=O)NNc2c3ccccc3nc3ccccc23)cc1	-10.7%	-18.5%	-15.6%	-17.9%	-60.7%	u
CCOC(=O)c1c(NC(=O)/C=C/c2ccc(C)o2)sc(C)c1C	-14.3%	24.9%	-1.0%	22.9%	x	6.4%
COc1cccc(Nc2nnc(SCC(=O)N(CC(C)C)CC(C)C)s2)c1	10.7µM*	-2.5%	-10.7%	-14.8%	x	-21.9%
COc1ccc(S(=O)(=O)N2CCOCC2)cc1NC(=O)C1CC1	x	x	0.7%	x	x	24.4%
Cc1cccc(OCc2nc3ccccc3c(=O)n2N)c1	16.9µM*	u	u	u	u	u
COc1ccccc1CNC(=O)c1c2c(nc3ccccc13)C(=O)N(C1CCCCC1)C2	6.3%	x	x	x	x	x
CN(Cc1nc2ccccc2c(=O)[nH]1)C(=O)c1cc2c(s1)CCCCC2	x	x	3.9%	x	x	-14.1%
CN(C)c1ccc(Nc2nc3ccccc3n3nnnc23)cc1	6.75µM*	x	x	x	-8.5%	x
COc1ccccc1-c1c(-c2ccc(O)cc2O)n[nH]c1C(F)(F)F	1.5%	-17.7%	-9.2%	-26.5%	x	5.8µM*
O=[N+]([O-])c1ccc(CNc2ccc(Cl)cc2)s1	-2.5%	2.5%	-2.7%	1.7%	x	u
CCN(C(=O)COC(=O)CSc1ccc(F)cc1)c1c(N)n(Cc2ccccc2)c(=O)[nH]c1=O	-0.1%	3.4%	-3.3%	-0.8%	x	17.9%
COc1cccc(C(=O)Nc2ccc3ccccc3c2)c1	0.477µM*	3.16µM*	u	0.794µM*	x	u
Cc1nc2nc(CNC(=O)OC(C)(C)C)nn2c(C)c1CCC(=O)NCc1ccc(F)cc1	3.6%	x	x	x	-4.1%	x
CSc1nsc(N/N=C/c2ccc3c(c2)OCO3)c1C#N	1.69µM*	2.51µM*	u	0.794µM*	5.62µM*	u
CC(C)(CS)C(=O)N1CCC[C@H]1C(=O)O	x	x	x	x	-6.2%[20.6 µM]	x
COc1ccc(C(=O)O/N=C(\N)c2ccccn2)cc1	0.0953µM*	0.112µM*	u	0.398µM*	x	u
N#Cc1ccccc1CSc1ccc(-c2nc3ccccc3[nH]2)cn1	19µM*	21.0%	u	21.3%	-57.8%	0.0%
COc1ccc(N2Cc3cccc(C(=O)O)c3C2=O)cc1	3.2%	-2.8%	14.2%	4.5%	-27.6%	u
CCN(c1cccc(C)c1)S(=O)(=O)c1nnc(NC(=O)c2ccco2)s1	1.9%	0.7%	-3.2%	3.1%	x	-1.2%
